Source: PubChem BioAssay (EPA / NIEHS)
The source made the active and inactive calls. How the source made its calls: active means hit-call score of the fitted dose curve at least 0.9, where 1 is the maximum; inactive means score below 0.9.

Experiments:
Details in all cases: mRNA level, 48 h; actives raise or lower the signal
[1] = read-out: growth arrest and DNA damage 45 (GADD45G), GADD45G (gene 10912); assay: LTEA_HepaRG_GADD45G: Life Technologies and Expression Analysis (LTEA) Assay for growth arrest and DNA damage 45 (GADD45G) using HepaRG (AID 2283499)
How it was run: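 Human hepatic HepaRG line treated 48 h with chemicals (eight concentrations, half-log steps from 100 uM); transcript induction or repression of GADD45G scored by qRT-PCR versus DMSO vehicle.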

[2] = read-out: Glutamate-cysteine ligase regulatory (GCLM), GCLM (gene 2730); assay: LTEA_HepaRG_GCLM: Life Technologies and Expression Analysis (LTEA) Assay for Glutamate-cysteine ligase regulatory (GCLM) using HepaRG (AID 2283500)
How it was run: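 Differentiated human HepaRG cells exposed 48 h in serum-free induction medium to 8-point half-log concentrations (top 100 uM, 0.5% DMSO), in duplicate. GCLM mRNA quantified by qRT-PCR, normalized to ACTB, GAPDH, POLR2A; bidirectional fitting versus DMSO.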

[3] = read-out: Glutathione S-transferase M3 (GSTM3), GSTM3 (gene 2947); assay: LTEA_HepaRG_GSTM3: Life Technologies and Expression Analysis (LTEA) Assay for Glutathione S-transferase M3 (GSTM3) using HepaRG (AID 2283501)
How it was run: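 Changes in GSTM3 expression, an oxidative-stress marker, were scored by bidirectional curve fitting against 0.5% DMSO vehicle. Human HepaRG cultures received chemicals for 48 h in duplicate, highest concentration 100 uM with half-log dilutions.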

[4] = read-out: Heat shock 70 kDa protein 1 (HSPA1A), gene 3303; assay: LTEA_HepaRG_HSPA1A: Life Technologies and Expression Analysis (LTEA) Assay for Heat shock 70 kDa protein 1 (HSPA1A) using HepaRG (AID 2283502)
How it was run: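 Differentiated human HepaRG cells in serum-free induction medium were exposed in duplicate for 48 h to eight concentrations (top 100 uM, half-log steps, 0.5% DMSO). HSPA1A mRNA was quantified by qRT-PCR, normalized to ACTB, GAPDH and POLR2A, and fitted bidirectionally against DMSO.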

[5] = read-out: Hypoxia-inducible factor 1-alpha (Homo sapiens) (UniProt Q16665); assay: LTEA_HepaRG_HIF1A: Life Technologies and Expression Analysis (LTEA) Assay for Hypoxia-inducible factor 1 (HIF1A) Trancription factor using HepaRG (AID 2283503)
How it was run: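 HepaRG, 48 h exposure, 8-pt half-log series from 100 uM, 0.5% DMSO vehicle, duplicates. Readout: HIF1A transcript by qRT-PCR (Fluidigm array), housekeeping-normalised. Bidirectional curve fit vs DMSO baseline.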

[6] = read-out: 3-Hydroxy-3-Methylglutaryl-CoA Synthase 2 (HMGCS2), HMGCS2 (gene 3158); assay: LTEA_HepaRG_HMGCS2: Life Technologies and Expression Analysis (LTEA) Assay for 3-Hydroxy-3-Methylglutaryl-CoA Synthase 2 (HMGCS2) using HepaRG (AID 2283504)
How it was run: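 Expression of HMGCS2 in human HepaRG liver cells is measured by qRT-PCR 48 h after dosing (highest 100 uM, half-log series, 0.5% DMSO). Values come from bidirectional concentration-response fitting with DMSO as baseline.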

HGF (gene 3082) = assay: LTEA_HepaRG_HGF: Life Technologies and Expression Analysis (LTEA) Assay for Hepatocyte Growth Facto (HGF) using HepaRG (AID 2283505)
How it was run: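 Gain or loss of HGF mRNA in human HepaRG liver cells after 48 h chemical exposure; eight concentrations up to 100 uM with 0.5% DMSO vehicle, quantified by TaqMan qRT-PCR.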

[7] = read-out: Insulin Like Growth Factor 1 (IGF1), IGF1 (gene 3479); assay: LTEA_HepaRG_IGF1: Life Technologies and Expression Analysis (LTEA) Assay for Insulin Like Growth Factor 1 (IGF1) using HepaRG (AID 2283506)
How it was run: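 Differentiated human HepaRG cells were dosed for 48 h in serum-free induction medium with 0.5% DMSO, eight half-log concentrations up to 100 uM, in duplicate. IGF1 mRNA was quantified by qRT-PCR normalized to ACTB, GAPDH, POLR2A; bidirectional fitting versus DMSO.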

[8] = read-out: Intercellular Adhesion Molecule 1 (ICAM1), ICAM1 (gene 3383); assay: LTEA_HepaRG_ICAM1: Life Technologies and Expression Analysis (LTEA) Assay for Intercellular Adhesion Molecule 1 (ICAM1) using HepaRG (AID 2283507)
How it was run: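 Gain or loss of transcript in HepaRG hepatic cells is quantified by qRT-PCR after 48 h chemical exposure (up to 100 uM, half-log steps), with DMSO as baseline.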

[9] = read-out: Insulin-like growth factor-binding protein 1 (IGFBP1), IGFBP1 (gene 3484); assay: LTEA_HepaRG_IGFBP1: Life Technologies and Expression Analysis (LTEA) Assay for Insulin-like growth factor-binding protein 1 (IGFBP1) using HepaRG (AID 2283508)
How it was run: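 mRNA induction or loss was quantified by qRT-PCR after 48 h chemical exposure of human HepaRG cells, with 0.5% DMSO as vehicle and baseline. Concentration-response over eight points up to 100 uM.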

[10] = read-out: Interleukin 6 (IL6), IL6 (gene 3569); assay: LTEA_HepaRG_IL6: Life Technologies and Expression Analysis (LTEA) Assay for Interleukin 6 (IL6) using HepaRG (AID 2283509)
How it was run: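 Differentiated human HepaRG cells, plated 48 h then switched to serum-free induction medium, were exposed in duplicate for 48 h to eight half-log concentrations up to 100 uM in 0.5% DMSO. IL6 mRNA measured by qRT-PCR, normalized to ACTB/GAPDH/POLR2A.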

[11] = read-out: Interleukin 6 Receptor (IL6R), IL6R (gene 3570); assay: LTEA_HepaRG_IL6R: Life Technologies and Expression Analysis (LTEA) Assay for Interleukin 6 Receptor (IL6R) using HepaRG (AID 2283510);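 on AC50: TaqMan qRT-PCR signal normalized to ACTB GAPDH and POLR2A housekeeping genes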
How it was run: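 Differentiated human HepaRG cells, plated 48 h then switched to serum-free induction medium, were dosed in duplicate for 48 h at eight half-log concentrations up to 100 uM in 0.5% DMSO. IL6R mRNA quantified by qRT-PCR, normalized to ACTB/GAPDH/POLR2A; bidirectional fit versus DMSO.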

[12] = read-out: Potassium channel subfamily K member 1 (KCNK1), KCNK1 (gene 3775); assay: LTEA_HepaRG_KCNK1: Life Technologies and Expression Analysis (LTEA) Assay for Potassium channel subfamily K member 1 (KCNK1) using HepaRG (AID 2283511)
How it was run: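 Differentiated human HepaRG cells in serum-free induction medium were exposed in duplicate for 48 h to 8 half-log concentrations up to 100 uM in 0.5% DMSO. KCNK1 mRNA was measured by TaqMan qRT-PCR, normalized to ACTB, GAPDH and POLR2A, and fitted bidirectionally versus DMSO.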

[13] = read-out: Keratin 19 (KRT19), KRT19 (gene 3880); assay: LTEA_HepaRG_KRT19: Life Technologies and Expression Analysis (LTEA) Assay for Keratin 19 (KRT19) using HepaRG (AID 2283512)
How it was run: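 Gene-expression endpoint in the human liver line HepaRG after 48 h exposure to up to 100 uM test chemical with 0.5% DMSO vehicle; KRT19 mRNA by qRT-PCR, analyzed bidirectionally versus DMSO.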

[14] = read-out: JUN Transcription Factor, JUN (gene 3725); assay: LTEA_HepaRG_JUN: Life Technologies and Expression Analysis (LTEA) Assay for JUN Transcription Factor using HepaRG (AID 2283513)
How it was run: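 Differentiated HepaRG cells were exposed to chemicals for 48 h in serum-free induction medium, 8 concentrations from 100 uM in half-log steps, 0.5% DMSO vehicle, in duplicate. JUN mRNA was quantified by TaqMan qRT-PCR, normalized to ACTB, GAPDH, POLR2A.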

[15] = read-out: Lipase C (LIPC), LIPC (gene 3990); assay: LTEA_HepaRG_LIPC: Life Technologies and Expression Analysis (LTEA) Assay for Lipase C (LIPC) using HepaRG (AID 2283514)
How it was run: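 Differentiated human HepaRG cells in serum-free induction medium were exposed in duplicate for 48 h to eight concentrations (top 100 uM, half-log steps, 0.5% DMSO). LIPC mRNA was quantified by TaqMan qRT-PCR, normalized to ACTB, GAPDH and POLR2A, with bidirectional fitting versus DMSO.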

[16] = read-out: Lipoprotein lipase (LPL), LPL (gene 4023); assay: LTEA_HepaRG_LPL: Life Technologies and Expression Analysis (LTEA) Assay for Lipoprotein lipase (LPL) using HepaRG (AID 2283515)
How it was run: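 Differentiated human HepaRG cells in serum-free induction medium were exposed in duplicate for 48 h to eight half-log concentrations (top 100 uM) in 0.5% DMSO. LPL mRNA was quantified by TaqMan qRT-PCR, normalized to ACTB, GAPDH and POLR2A.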

[17] = read-out: MicroRNA 122 (MIR122), gene 406906; assay: LTEA_HepaRG_MIR122: Life Technologies and Expression Analysis (LTEA) Assay for MicroRNA 122 (MIR122) using HepaRG (AID 2283516); further: the transcript read is the microRNA miR-122
How it was run: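 Differentiated human HepaRG cells were exposed 48 h in serum-free induction medium to eight half-log concentrations (top 100 uM, 0.5% DMSO). Transcript level was measured by TaqMan qRT-PCR, normalized to ACTB, GAPDH and POLR2A, and fitted bidirectionally versus DMSO.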

[18] = read-out: matrix metalloproteinase-10 (MMP10), MMP10 (gene 4319); assay: LTEA_HepaRG_MMP10: Life Technologies and Expression Analysis (LTEA) Assay for matrix metalloproteinase-10 (MMP10) using HepaRG (AID 2283517)
How it was run: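 HepaRG, collagen I, ~100,000 cells/well; serum-free induction medium; 48 h exposure, duplicate, 8-pt half-log to 100 uM, 0.5% DMSO. Readout: TaqMan qRT-PCR, normalized to ACTB/GAPDH/POLR2A; bidirectional fit vs DMSO.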

MYC, MYC (gene 4609) = assay: LTEA_HepaRG_MYC: Life Technologies and Expression Analysis (LTEA) Assay for MYC using HepaRG (AID 2283518)
How it was run: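 Cells are thawed, plated and cultured 48 h, then treated for 48 h with test chemicals (eight half-log concentrations from 100 uM, 0.5% DMSO vehicle). RNA is isolated and MYC expression quantified by qRT-PCR against three housekeeping genes.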

Measured: AC50

Sequence of Hypoxia-inducible factor 1-alpha (Homo sapiens) (Q16665 whole entry, looked up): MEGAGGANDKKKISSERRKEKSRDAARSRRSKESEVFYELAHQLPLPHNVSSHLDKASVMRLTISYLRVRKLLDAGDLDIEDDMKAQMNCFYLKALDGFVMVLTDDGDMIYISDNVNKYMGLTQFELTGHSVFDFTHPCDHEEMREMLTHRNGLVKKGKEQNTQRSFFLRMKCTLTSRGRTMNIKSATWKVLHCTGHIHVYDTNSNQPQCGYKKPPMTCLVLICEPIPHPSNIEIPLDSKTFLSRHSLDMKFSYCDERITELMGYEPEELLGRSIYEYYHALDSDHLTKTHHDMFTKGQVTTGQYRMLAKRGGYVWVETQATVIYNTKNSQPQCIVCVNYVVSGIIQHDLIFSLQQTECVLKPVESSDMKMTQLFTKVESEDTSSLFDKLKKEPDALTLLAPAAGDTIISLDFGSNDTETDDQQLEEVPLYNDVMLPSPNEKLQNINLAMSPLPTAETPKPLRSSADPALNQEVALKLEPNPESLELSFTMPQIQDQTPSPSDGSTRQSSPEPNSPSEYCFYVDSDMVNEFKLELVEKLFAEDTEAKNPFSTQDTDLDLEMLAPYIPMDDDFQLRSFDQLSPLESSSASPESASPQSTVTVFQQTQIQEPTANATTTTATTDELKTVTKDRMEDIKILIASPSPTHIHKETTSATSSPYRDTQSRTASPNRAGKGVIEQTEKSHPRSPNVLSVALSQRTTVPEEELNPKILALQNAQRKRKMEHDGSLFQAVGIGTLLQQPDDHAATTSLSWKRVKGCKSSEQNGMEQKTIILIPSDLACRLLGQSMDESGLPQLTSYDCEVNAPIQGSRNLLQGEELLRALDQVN

COc1cc(S(=O)(=O)O)c(C)cc1N=Nc1c(O)ccc2cc(S(=O)(=O)O)ccc12
inactive: all assays above

Cc1cccc([N+](=O)[O-])c1C
inactive: all assays above

CCc1c(C(=O)NN2CCCCC2)nn(-c2ccc(Cl)cc2Cl)c1-c1ccc(Br)cc1
inactive: [3]
active: [1] 41.6 µM | [2] 50 µM | [4] 86.3 µM | [5] 86.6 µM | [6] 23.7 µM | HGF (gene 3082) 90.4 µM | [7] 50 µM | [8] 26.6 µM | [9] 31.6 µM | [10] 76.5 µM | [11] 89.1 µM | [12] 58.6 µM | [13] 50 µM | [14] 50 µM | [15] 34.2 µM | [16] 4.13 µM | [17] 29.8 µM | [18] 33.2 µM | MYC, MYC (gene 4609) 50 µM

Cc1cc(NC(=O)C(=O)O)cc(C)c1Oc1ccc(O)c2c1CCC2
active: [5] 0.021 µM | [6] 0.00423 µM | [7] 0.022 µM | [13] 0.0224 µM
inactive: all other assays above

C=CCc1ccc(O)c(OC)c1
inactive: all assays above

CC1=C(/C=C/C(C)=C/C=C/C(C)=C/CO)C(C)(C)CCC1
active: [4] 68.4 µM | [7] 52.2 µM
inactive: all other assays above
